For some of these results: Potency and affinity values are given separately.
Columns and labels:
Set-up in all cases: scale not given: direction of the effect not stated beside the values
[1] = biological target: Protein translocase subunit SecA (Escherichia coli (strain K12)) (UniProt P10408); assay: Assay to Identify E. coli SecA ATPase Inhibitors; type: functional; conditions: 30 µM
[2] = biological target: T1, Ubiquitin-activating enzyme e1, putative (Leishmania donovani (strain BPK282A1)) (UniProt E9BSI1); assay: Leishmania donovani Ubiquitin Activating Enzyme (LdE1); type: functional; conditions: 30 µM
T1 sequence (whole entry): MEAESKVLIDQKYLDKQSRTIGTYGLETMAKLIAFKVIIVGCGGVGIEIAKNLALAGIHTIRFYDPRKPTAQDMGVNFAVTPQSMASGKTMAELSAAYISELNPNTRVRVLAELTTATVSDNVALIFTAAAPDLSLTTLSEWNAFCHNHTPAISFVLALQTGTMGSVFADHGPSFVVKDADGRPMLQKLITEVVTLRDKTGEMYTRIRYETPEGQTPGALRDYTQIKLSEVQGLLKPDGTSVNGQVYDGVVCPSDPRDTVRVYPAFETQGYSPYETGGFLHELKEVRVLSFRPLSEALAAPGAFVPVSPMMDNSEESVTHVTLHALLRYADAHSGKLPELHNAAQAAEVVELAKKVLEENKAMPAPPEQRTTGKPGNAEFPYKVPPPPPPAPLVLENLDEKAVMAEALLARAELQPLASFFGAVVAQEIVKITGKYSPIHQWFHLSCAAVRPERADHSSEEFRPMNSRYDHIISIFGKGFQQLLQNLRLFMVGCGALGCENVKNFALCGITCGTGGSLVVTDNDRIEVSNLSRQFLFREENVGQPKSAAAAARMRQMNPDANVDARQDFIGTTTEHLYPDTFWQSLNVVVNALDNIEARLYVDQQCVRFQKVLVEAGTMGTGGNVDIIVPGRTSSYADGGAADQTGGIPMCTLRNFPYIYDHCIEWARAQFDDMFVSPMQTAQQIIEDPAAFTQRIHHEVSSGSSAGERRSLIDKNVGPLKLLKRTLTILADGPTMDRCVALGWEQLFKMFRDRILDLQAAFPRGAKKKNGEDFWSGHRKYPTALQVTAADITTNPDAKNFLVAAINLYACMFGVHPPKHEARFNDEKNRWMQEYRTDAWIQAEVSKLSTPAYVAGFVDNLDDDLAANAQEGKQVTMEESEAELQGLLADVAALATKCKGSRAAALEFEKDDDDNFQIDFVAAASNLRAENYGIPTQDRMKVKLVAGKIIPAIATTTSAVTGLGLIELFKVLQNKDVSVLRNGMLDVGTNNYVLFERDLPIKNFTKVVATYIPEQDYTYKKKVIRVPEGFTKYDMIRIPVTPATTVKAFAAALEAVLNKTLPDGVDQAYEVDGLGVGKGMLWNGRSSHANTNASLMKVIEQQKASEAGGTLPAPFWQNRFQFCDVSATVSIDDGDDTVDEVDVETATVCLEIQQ

[3] = biological target: AMP-activated protein kinase, AMPK (Homo sapiens) (UniProt P54646+O43741+P54619+Q9UGJ0+Q9Y478+Q13131+Q9UGI9); assay: AMP-dependent Kinase enzyme assay. An in vitro enzyme assay that detects ADP turnover that is directly proportional to AMPK activity. This uses naive AMPK that is activated during the assay with MK-8722; type: functional; conditions: 30 µM
[4] = biological target: Sialic acid-binding Ig-like lectin 9 (Homo sapiens) (UniProt Q9Y336); assay: Hs-Siglec9 ALPHAscreen SOP 20170721; conditions: 10 µM
Trypanosoma cruzi = assay: Trypanosoma cruzi phosphomannomutase and mannose-1-phosphate guanylyltransferase assay; type: functional; conditions: 10 µM
[5] = biological target: T2, Arginase-2, mitochondrial (Homo sapiens) (UniProt P78540); assay: in vitro enzyme assay to detect the production of urea directly proportional to the activity of Arginase II; type: functional; conditions: 33.3 µM; further: in the data most compounds retested in dose-response had high values
T2 sequence (whole entry): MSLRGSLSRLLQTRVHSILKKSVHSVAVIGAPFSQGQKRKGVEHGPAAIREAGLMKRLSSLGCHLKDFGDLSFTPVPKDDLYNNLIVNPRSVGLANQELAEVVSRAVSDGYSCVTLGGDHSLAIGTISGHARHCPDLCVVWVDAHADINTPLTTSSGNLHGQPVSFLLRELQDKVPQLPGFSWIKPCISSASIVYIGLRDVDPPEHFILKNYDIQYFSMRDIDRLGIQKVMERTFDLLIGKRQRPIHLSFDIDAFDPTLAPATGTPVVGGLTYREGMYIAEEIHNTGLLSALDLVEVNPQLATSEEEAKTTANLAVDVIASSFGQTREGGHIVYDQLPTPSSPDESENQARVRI

[6] = biological target: T3, Proteasome subunit beta (Trypanosoma cruzi) (UniProt O96673); assay: Trypanosoma cruzi proteasome chymotrypsin-like activity (TcProtChymo) assay.; further: in the data most compounds retested in dose-response had high values; type: functional; conditions: 9.37 µM
T3 sequence (whole entry): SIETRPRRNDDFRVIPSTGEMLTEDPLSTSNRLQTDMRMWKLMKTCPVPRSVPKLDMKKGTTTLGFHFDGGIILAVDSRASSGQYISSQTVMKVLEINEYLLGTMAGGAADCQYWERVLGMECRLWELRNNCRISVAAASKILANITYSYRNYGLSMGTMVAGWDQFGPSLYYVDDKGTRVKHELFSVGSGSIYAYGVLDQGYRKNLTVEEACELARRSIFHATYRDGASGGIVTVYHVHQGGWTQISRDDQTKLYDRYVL

Homo sapiens = organism: Homo sapiens; assay: To identify inhibition of the IFN signalling (Jak-Stat) pathway via expression of an eGFP reporter gene under the control of an IFN-stimulated response element (ISRE) containing MxA promoter.; type: functional; conditions: 30 µM
[7] = biological target: T4, Tyrosyl-tRNA synthetase, putative (Trypanosoma cruzi (strain CL Brener)) (UniProt Q4DSP6); assay: Trypanosoma cruzi tyrosyl tRNA synthetase (TcYRS) _High Tyrosine SOP; type: functional; conditions: 30 µM; further: in the data most compounds retested in dose-response had high values
T4 sequence (whole entry): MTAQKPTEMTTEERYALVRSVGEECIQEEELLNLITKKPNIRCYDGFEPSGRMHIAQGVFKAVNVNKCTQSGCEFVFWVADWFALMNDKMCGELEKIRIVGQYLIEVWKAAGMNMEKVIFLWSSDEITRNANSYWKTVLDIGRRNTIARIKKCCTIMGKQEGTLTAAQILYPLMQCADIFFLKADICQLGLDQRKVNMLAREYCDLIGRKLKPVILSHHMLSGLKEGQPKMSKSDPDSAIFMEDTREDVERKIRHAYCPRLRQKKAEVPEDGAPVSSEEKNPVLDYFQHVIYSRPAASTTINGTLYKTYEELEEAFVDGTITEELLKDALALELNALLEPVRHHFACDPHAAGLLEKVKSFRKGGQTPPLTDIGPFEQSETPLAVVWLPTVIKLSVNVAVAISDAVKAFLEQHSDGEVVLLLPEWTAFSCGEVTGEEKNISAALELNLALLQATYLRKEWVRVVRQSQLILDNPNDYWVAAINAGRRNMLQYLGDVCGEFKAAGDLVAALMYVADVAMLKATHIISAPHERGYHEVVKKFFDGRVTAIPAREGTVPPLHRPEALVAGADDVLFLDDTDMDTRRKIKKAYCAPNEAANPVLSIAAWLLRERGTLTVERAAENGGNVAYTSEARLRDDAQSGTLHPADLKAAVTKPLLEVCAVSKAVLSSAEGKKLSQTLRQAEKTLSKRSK

[8] = biological target: T4, Tyrosyl-tRNA synthetase, putative (Trypanosoma cruzi (strain CL Brener)); assay: Trypanosoma cruzi tyrosyl tRNA synthetase (TcYRS) SOP; type: functional; conditions: 30 µM
[9] = biological target: Chromo domain-containing protein 1 (Saccharomyces cerevisiae (strain ATCC 204508 / S288c) (Baker's yeast)) (UniProt P32657); assay: ScCHD-1 Enzyme Inhibition Assay; type: functional; conditions: 30 µM; further: in the data most compounds retested in dose-response had high values
Chain of Chromo domain-containing protein 1 (Saccharomyces cerevisiae (strain ATCC 204508 / S288c) (Baker's yeast)) (P32657 whole entry, the tested form may be a part): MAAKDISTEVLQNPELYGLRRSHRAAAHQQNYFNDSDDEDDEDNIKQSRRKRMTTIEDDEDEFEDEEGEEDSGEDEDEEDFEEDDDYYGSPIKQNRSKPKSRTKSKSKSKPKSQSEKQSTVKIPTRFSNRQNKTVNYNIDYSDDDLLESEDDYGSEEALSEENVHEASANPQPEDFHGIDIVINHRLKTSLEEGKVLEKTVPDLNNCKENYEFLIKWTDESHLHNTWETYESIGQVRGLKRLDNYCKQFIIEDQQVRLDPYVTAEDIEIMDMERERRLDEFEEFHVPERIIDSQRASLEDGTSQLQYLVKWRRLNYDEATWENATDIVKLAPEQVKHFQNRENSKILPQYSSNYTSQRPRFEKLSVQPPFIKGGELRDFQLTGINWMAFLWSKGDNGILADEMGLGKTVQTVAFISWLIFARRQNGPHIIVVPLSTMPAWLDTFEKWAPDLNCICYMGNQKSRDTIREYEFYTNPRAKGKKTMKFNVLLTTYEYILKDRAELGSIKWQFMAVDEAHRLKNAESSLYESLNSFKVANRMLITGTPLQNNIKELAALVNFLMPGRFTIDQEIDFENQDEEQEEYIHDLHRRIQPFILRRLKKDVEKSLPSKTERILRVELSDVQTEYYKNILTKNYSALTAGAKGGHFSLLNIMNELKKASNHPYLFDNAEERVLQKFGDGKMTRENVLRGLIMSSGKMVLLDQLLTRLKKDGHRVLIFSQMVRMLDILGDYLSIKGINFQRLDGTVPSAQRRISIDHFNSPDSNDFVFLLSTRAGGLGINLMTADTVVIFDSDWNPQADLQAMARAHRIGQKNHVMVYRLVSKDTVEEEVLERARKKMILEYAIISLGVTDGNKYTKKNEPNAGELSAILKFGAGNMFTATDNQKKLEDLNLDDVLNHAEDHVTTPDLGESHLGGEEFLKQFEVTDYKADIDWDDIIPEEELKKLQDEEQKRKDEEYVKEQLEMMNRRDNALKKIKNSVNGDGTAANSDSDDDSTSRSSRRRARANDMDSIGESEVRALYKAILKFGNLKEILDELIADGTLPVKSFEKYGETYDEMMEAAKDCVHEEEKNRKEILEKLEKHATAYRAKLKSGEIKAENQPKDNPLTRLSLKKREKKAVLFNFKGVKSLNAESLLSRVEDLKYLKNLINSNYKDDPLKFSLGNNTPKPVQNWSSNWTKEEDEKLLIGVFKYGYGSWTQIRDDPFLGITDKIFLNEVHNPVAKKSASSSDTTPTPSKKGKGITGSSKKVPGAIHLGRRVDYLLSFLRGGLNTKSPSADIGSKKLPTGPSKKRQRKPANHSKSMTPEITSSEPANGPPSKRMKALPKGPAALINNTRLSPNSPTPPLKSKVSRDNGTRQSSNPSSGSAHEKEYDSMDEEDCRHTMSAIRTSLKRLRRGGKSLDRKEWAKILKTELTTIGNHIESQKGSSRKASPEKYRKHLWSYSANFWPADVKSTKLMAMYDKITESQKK

Chain of Sialic acid-binding Ig-like lectin 9 (Homo sapiens) (Q9Y336 whole entry): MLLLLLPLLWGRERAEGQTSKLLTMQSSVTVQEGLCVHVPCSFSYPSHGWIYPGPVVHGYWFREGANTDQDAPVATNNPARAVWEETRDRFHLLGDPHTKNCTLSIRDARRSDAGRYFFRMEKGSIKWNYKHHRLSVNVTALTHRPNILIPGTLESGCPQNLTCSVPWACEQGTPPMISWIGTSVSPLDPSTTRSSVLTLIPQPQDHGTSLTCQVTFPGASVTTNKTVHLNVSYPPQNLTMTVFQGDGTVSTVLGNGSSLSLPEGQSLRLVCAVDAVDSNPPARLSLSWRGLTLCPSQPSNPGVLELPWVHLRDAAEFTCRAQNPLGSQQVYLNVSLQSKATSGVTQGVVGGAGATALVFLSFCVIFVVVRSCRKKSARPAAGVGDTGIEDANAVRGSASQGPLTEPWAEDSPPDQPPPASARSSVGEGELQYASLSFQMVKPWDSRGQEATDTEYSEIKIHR
Chain of Protein translocase subunit SecA (Escherichia coli (strain K12)) (P10408 whole entry): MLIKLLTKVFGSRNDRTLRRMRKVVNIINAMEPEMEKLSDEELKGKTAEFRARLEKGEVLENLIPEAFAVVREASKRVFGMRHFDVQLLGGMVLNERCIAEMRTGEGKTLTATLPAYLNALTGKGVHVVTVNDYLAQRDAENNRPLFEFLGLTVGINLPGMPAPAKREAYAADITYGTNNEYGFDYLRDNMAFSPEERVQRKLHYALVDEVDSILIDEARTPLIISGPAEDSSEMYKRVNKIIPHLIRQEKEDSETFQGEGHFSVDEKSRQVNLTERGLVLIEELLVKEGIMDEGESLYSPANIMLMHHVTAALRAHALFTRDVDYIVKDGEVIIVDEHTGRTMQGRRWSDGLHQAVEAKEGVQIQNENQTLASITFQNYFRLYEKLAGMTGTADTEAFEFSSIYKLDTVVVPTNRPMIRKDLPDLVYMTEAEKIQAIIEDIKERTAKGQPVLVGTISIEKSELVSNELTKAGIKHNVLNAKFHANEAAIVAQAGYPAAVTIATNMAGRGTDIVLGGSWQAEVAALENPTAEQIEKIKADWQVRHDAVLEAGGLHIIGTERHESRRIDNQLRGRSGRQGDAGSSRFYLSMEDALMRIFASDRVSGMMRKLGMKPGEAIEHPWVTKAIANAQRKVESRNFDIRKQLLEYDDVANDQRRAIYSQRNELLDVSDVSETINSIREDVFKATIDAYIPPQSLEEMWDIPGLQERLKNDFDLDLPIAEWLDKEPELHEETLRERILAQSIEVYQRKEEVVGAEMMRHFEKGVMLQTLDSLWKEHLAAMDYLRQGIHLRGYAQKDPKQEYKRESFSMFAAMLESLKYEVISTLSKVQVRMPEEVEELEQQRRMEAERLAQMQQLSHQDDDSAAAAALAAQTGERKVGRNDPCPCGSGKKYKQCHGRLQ

Row | Compound | Percent Effect [1] [%] | Percent Effect [2] [%] | Percent Effect [3] [%] | Percent Effect [4] [%] | Percent Effect (Trypanosoma cruzi) [%] | Percent Effect [5] [%] | Percent Effect [6] [%] | Percent Effect (Homo sapiens) [%] | Percent Effect [7] [%] | Percent Effect [8] [%] | Percent Effect [9] [%]
1 | CN(C)c1cncc(C2CCN(CCO)CC2)n1 | -3.32 | 12.2 | 5.42 | -1.62 | -2.96 | -3.94 | 8.74 | 8.75 | 7.53 | 16.9 | -15.7
2 | CC(C)c1nnc2n1CCN(C(=O)CN1Cc3ccccc3C1=O)C2 | -6.1 | 2.63 | -4.36 | 2.22 | 6.2 | -0.383 | 4.34 | 6.89 | 9.31 | 17.1 | -12.6
3 | Cc1nnc(N2CC[C@H]3C[C@@H](C(=O)NC4CCCC4)O[C@H]3C2)s1 | -5.67 | 0 | 11.8 | -3.34 | -1.66 | 1.59 | 0.738 | 10.7 | -1.08 | 7.69 | 8.63
4 | COc1cccc(N2CCN(CC(O)c3cc(C)sc3C)CC2)c1 (stereo not drawn) | -4.6 | 20.3 | 6.95 | -1.22 | 2.77 | -2.55 | 5.62 | 19.5 | 15.1 | 22.1 | -16.3
5 | Cc1noc(C2CCCN(C(=O)c3ccc(Br)o3)C2)n1 (stereo not drawn) | -6.46 | 13 | -5.37 | -19.7 | 7.54 | -4.84 | 13.8 | 1.55 | 3.81 | 21.2 | -17.1
6 | CNC(=O)c1ccc(C2CN(C(=O)c3cncs3)CCO2)nc1 (stereo not drawn) | -2.48 | 20.3 | 5.67 | 6.66 | 1.19 | -1.62 | 11.1 | -10 | 2.15 | 16.9 | -16.6
7 | CCN(CC(=O)NC)S(=O)(=O)N1CCCCCC1 | -5.53 | 10.8 | -3.76 | 4.7 | -0.489 | 3.72 | 6.61 | 8.47 | 4.3 | 13.6 | -2.62
8 | COc1ccc(CNC(=O)CNc2cc3c(cc2Cl)OCCCO3)cc1 | -3.73 | -2.7 | 2.47 | -4.48 | -2.25 | 0.744 | 3.35 | 11.5 | 1.07 | 1.24 | -1.22

Reference: ChEMBL document CHEMBL3988442, “University of Dundee, Small-Polar-MMV Screening Library” (2021)
